Experimental findings from paper PMC7862700, “An all-to-all approach to the identification of sequence-specific readers for epigenetic DNA modifications on cytosine” are described below.

What all share (assay): DAPPL (digital affinity profiling via proximity ligation, sequencing); 10 mM Tris-HCl pH 7.5, 50 mM NaCl, 1 mM DTT, 4% glycerol, room temperature, 30 min; GST-TFs on glutathione beads, 16-mer random dsDNA library, 0.1% formaldehyde crosslink after washing; high values mean tight binding
In assay [1] the target is T1, FEV (Homo sapiens, UniProt Q99581 1-238).
T1 sequence: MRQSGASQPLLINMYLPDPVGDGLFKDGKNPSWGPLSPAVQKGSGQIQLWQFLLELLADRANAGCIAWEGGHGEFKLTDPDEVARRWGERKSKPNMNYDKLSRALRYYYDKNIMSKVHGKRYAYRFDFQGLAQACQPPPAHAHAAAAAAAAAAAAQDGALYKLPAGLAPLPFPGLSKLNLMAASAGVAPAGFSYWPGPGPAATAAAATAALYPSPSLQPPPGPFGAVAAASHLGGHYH
The note with it: protein: recombinant; tags: N-terminal GST; dsDNA, one strand shown. Put shortly: (§1)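 GST fusions of human transcription factors were expressed in yeast and captured with glutathione beads. Once given DNA barcodes and pooled alongside a tag-only sample, they were incubated for 30 min at room temperature with 200 nmole of a random double-stranded 16-mer DNA library in Tris/NaCl/DTT/glycerol buffer, then washed, crosslinked (0.1% formaldehyde), proximity-ligated, PCR-amplified and sequenced on an Illumina NextSeq500. The binding signal of each hexamer is its read frequency for a factor divided by its frequency for the tag-only sample.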

Assay [2] deals with ETV5 (Homo sapiens, UniProt P41161 1-510). The note with it: protein: recombinant; tags: N-terminal GST; dsDNA, one strand shown. The gist of the method:
as §1

In assay [3] the target is HSF1 (Homo sapiens, UniProt Q00613 1-529). The following applies: protein: recombinant; tags: N-terminal GST; chain copies: 3; dsDNA, one strand shown. The gist of the method:
as §1

Assay [4] deals with T2, SPIC (Homo sapiens, UniProt Q8N5J4 1-248).
T2 sequence: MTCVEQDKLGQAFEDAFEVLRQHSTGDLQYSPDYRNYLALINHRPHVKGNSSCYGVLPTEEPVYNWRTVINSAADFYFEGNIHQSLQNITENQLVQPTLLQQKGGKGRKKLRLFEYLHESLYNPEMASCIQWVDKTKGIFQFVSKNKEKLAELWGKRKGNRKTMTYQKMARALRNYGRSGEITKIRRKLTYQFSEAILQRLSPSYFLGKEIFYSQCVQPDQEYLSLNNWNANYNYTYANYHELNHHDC
The following applies: protein: recombinant; tags: N-terminal GST; dsDNA, one strand shown. The gist of the method:
as §1

Assay [5] deals with ELF4 (Homo sapiens, UniProt Q99607 1-663). The following applies: protein: recombinant; tags: N-terminal GST; dsDNA, one strand shown. The gist of the method:
as §1

Assay [6] deals with T3, ELK4 (Homo sapiens, UniProt P28324-2 1-405).
T3 sequence: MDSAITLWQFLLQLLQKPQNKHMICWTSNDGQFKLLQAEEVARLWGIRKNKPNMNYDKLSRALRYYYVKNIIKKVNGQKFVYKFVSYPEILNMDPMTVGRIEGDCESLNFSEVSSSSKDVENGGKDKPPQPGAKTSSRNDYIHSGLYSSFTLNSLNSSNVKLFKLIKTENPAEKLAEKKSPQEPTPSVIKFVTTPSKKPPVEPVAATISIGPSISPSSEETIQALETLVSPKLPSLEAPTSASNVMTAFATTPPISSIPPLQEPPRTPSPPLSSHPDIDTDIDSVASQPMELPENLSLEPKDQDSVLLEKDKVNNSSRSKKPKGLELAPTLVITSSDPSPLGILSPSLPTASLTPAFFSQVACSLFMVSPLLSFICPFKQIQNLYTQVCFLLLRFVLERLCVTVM
The note with it: protein: recombinant; tags: N-terminal GST; dsDNA, one strand shown. The gist of the method:
as §1

Assay [7] deals with T4, ETV2 (Homo sapiens, UniProt O00321 1-342).
T4 sequence: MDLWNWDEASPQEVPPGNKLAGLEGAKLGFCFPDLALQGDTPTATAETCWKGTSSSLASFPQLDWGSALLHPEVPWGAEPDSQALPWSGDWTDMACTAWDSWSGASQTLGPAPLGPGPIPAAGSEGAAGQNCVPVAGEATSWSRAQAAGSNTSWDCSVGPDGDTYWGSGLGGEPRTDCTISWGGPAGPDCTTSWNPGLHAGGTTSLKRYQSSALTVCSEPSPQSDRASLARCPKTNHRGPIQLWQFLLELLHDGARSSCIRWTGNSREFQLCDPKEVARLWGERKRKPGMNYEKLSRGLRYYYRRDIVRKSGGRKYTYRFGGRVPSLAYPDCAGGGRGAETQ
The following applies: protein: recombinant; tags: N-terminal GST; dsDNA, one strand shown. Put shortly: as §1

Assay [8] addresses T5, ELF3 (Homo sapiens, UniProt P78545 1-371).
T5 sequence: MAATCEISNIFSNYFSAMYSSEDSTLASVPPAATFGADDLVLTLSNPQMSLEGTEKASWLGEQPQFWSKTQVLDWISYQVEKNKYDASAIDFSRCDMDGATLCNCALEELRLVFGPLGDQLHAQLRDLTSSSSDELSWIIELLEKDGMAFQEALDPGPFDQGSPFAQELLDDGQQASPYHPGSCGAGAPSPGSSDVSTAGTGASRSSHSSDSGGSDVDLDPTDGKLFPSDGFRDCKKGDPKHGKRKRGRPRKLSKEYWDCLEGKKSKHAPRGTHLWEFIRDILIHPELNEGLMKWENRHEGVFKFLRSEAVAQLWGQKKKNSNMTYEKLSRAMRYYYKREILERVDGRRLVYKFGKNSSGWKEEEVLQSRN
The following applies: protein: recombinant; tags: N-terminal GST; dsDNA, one strand shown. Put shortly:
as §1

Assay [9] concerns the target CRX (Homo sapiens, UniProt O43186 1-299). The note with it: protein: recombinant; tags: N-terminal GST; dsDNA, one strand shown. The gist of the method:
as §1

Assay [10] concerns the target ETV1 (Homo sapiens, UniProt P50549 1-477). The note with it: protein: recombinant; tags: N-terminal GST; dsDNA, one strand shown. Put shortly:
as §1

Sequence of ETV5 (P41161 whole entry): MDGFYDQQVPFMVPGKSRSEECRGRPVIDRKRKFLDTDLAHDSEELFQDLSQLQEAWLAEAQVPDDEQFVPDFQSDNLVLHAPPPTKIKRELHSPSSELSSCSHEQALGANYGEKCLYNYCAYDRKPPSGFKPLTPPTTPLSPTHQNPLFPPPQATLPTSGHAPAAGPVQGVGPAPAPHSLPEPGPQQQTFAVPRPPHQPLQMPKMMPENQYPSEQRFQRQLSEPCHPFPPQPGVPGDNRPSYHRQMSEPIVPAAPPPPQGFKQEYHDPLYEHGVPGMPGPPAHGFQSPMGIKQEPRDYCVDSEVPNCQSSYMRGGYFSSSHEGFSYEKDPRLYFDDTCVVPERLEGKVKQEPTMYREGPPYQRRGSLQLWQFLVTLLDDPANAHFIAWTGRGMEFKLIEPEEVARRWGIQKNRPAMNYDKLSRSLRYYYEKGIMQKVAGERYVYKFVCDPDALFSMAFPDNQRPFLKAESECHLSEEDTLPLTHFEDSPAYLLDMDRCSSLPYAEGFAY
Sequence of ETV1 (P50549 whole entry): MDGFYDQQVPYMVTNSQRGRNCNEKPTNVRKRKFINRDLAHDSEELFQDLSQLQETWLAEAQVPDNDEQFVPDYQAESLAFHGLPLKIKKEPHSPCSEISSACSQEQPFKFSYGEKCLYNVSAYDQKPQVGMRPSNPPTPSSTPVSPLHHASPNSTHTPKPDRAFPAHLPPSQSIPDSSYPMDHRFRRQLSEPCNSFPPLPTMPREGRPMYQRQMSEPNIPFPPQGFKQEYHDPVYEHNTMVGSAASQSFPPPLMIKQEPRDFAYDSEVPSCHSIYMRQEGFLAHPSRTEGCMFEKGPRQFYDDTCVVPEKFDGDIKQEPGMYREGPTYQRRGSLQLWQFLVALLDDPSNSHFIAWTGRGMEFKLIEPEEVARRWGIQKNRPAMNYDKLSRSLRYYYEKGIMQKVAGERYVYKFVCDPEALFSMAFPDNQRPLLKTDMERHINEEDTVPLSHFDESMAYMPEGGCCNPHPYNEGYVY
Sequence of HSF1 (Q00613 whole entry): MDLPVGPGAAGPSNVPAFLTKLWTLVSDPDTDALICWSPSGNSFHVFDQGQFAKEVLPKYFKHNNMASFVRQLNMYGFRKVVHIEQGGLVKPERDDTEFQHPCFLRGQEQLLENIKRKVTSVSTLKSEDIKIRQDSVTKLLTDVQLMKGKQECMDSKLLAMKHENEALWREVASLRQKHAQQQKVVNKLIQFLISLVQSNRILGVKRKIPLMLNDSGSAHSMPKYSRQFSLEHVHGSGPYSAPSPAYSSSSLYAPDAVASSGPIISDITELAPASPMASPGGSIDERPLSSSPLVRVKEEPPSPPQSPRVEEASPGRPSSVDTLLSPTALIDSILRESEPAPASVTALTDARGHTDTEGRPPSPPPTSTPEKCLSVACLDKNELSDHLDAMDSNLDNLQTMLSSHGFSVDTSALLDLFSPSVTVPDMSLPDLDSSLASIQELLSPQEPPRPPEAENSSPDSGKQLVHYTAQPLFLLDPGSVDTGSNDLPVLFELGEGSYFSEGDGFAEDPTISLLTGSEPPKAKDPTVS
Sequence of ELF4 (Q99607 whole entry): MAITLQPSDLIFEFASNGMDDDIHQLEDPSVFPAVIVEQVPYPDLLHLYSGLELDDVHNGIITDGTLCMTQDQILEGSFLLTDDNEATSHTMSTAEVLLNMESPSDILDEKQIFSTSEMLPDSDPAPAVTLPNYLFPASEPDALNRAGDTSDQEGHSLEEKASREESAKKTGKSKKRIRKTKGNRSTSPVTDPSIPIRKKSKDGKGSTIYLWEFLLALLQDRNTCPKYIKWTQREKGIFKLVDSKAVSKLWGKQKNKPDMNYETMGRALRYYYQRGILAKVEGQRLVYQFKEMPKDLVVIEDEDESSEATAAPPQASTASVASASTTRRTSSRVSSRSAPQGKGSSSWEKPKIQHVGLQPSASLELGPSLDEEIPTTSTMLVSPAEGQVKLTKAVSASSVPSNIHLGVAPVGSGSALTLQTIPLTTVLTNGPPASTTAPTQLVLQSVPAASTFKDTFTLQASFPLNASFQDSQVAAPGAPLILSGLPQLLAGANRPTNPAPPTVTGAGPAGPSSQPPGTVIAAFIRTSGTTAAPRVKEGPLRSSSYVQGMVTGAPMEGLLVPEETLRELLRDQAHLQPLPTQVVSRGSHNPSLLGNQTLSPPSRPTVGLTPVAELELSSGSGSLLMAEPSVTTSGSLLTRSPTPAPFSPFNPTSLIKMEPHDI
Sequence of CRX (O43186 whole entry): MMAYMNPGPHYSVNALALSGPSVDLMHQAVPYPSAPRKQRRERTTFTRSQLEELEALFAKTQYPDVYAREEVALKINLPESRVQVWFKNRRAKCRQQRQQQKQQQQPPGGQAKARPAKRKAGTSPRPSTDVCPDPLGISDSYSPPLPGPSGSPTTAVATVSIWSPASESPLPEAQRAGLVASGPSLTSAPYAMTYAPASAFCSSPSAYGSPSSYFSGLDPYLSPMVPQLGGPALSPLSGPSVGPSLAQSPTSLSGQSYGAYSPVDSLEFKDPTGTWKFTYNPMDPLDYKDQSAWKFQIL

With CTGTAC, the binding signal is 1.44 fold enrichment (6-mer frequency, TF over GST control) in assay [1]; 1.34 fold enrichment (6-mer frequency, TF over GST control) in [2]; 1.02 fold enrichment (6-mer frequency, TF over GST control) in assay [3]; 1.41 fold enrichment (6-mer frequency, TF over GST control) in [4]; 1.33 fold enrichment (6-mer frequency, TF over GST control) in [5]; 1.43 fold enrichment (6-mer frequency, TF over GST control) in [6]. Besides, the binding signal in assay [7] is 1.39 fold enrichment (6-mer frequency, TF over GST control); in [8] it was 1.26 fold enrichment (6-mer frequency, TF over GST control); in assay [9] it was 1.06 fold enrichment (6-mer frequency, TF over GST control); in assay [10], 1.42 fold enrichment (6-mer frequency, TF over GST control).

For the sequence TACCCG, the binding signal was 1.39 fold enrichment (6-mer frequency, TF over GST control) in [1]; 1.5 fold enrichment (6-mer frequency, TF over GST control) in assay [2]; 1.25 fold enrichment (6-mer frequency, TF over GST control) in assay [3]; 1.55 fold enrichment (6-mer frequency, TF over GST control) in assay [4]; 1.4 fold enrichment (6-mer frequency, TF over GST control) in [5]; 1.55 fold enrichment (6-mer frequency, TF over GST control) in assay [6]. Besides, the binding signal was 1.44 fold enrichment (6-mer frequency, TF over GST control) in assay [7]; 1.34 fold enrichment (6-mer frequency, TF over GST control) in assay [8]; 1.29 fold enrichment (6-mer frequency, TF over GST control) in assay [9]; 1.55 fold enrichment (6-mer frequency, TF over GST control) in [10].

As for CTGCTG, the binding signal in assay [1] is 1.25 fold enrichment (6-mer frequency, TF over GST control); in assay [2], 1.25 fold enrichment (6-mer frequency, TF over GST control); in assay [3] it was 1.09 fold enrichment (6-mer frequency, TF over GST control); in [4], 1.47 fold enrichment (6-mer frequency, TF over GST control); in assay [5] it was 1.25 fold enrichment (6-mer frequency, TF over GST control); in assay [6], 1.27 fold enrichment (6-mer frequency, TF over GST control). The binding signal in [7] was 1.05 fold enrichment (6-mer frequency, TF over GST control); in assay [8] it was 1.13 fold enrichment (6-mer frequency, TF over GST control); in assay [9], 1.01 fold enrichment (6-mer frequency, TF over GST control); in assay [10], 1.17 fold enrichment (6-mer frequency, TF over GST control).

On to AACGCT, for which the binding signal in assay [1] was 1.18 fold enrichment (6-mer frequency, TF over GST control); in assay [2], 1.23 fold enrichment (6-mer frequency, TF over GST control); in [3] it was 1.06 fold enrichment (6-mer frequency, TF over GST control); in assay [4] it was 1.26 fold enrichment (6-mer frequency, TF over GST control); in assay [5], 1.27 fold enrichment (6-mer frequency, TF over GST control); in assay [6], 1.22 fold enrichment (6-mer frequency, TF over GST control). The binding signal in assay [7] is 1.24 fold enrichment (6-mer frequency, TF over GST control); in [8] it was 1.14 fold enrichment (6-mer frequency, TF over GST control); in assay [9], 1.17 fold enrichment (6-mer frequency, TF over GST control); in assay [10] it was 1.2 fold enrichment (6-mer frequency, TF over GST control).

For the sequence TTCTTT, the binding signal is 1.19 fold enrichment (6-mer frequency, TF over GST control) in [1]; 1.14 fold enrichment (6-mer frequency, TF over GST control) in [2]; 1.7 fold enrichment (6-mer frequency, TF over GST control) in [3]; 1.2 fold enrichment (6-mer frequency, TF over GST control) in [4]; 1.28 fold enrichment (6-mer frequency, TF over GST control) in assay [5]; 1.25 fold enrichment (6-mer frequency, TF over GST control) in [6]. The binding signal in assay [7] was 1.27 fold enrichment (6-mer frequency, TF over GST control); in [8] it was 1.28 fold enrichment (6-mer frequency, TF over GST control); in assay [9] it was 1.44 fold enrichment (6-mer frequency, TF over GST control); in assay [10], 1.29 fold enrichment (6-mer frequency, TF over GST control).

TATAGT: the binding signal was 1.03 fold enrichment (6-mer frequency, TF over GST control) in assay [1]; 1.11 fold enrichment (6-mer frequency, TF over GST control) in assay [2]; 1.07 fold enrichment (6-mer frequency, TF over GST control) in assay [3]; 1.09 fold enrichment (6-mer frequency, TF over GST control) in [4]; 1.03 fold enrichment (6-mer frequency, TF over GST control) in assay [5]; 1.31 fold enrichment (6-mer frequency, TF over GST control) in [6]. The binding signal was 1.12 fold enrichment (6-mer frequency, TF over GST control) in assay [7]; 1.28 fold enrichment (6-mer frequency, TF over GST control) in assay [8]; 1.34 fold enrichment (6-mer frequency, TF over GST control) in [9]; 1.11 fold enrichment (6-mer frequency, TF over GST control) in assay [10].

As to AAACAC, the binding signal in assay [1] was 1.31 fold enrichment (6-mer frequency, TF over GST control); in [2], 1.24 fold enrichment (6-mer frequency, TF over GST control); in assay [3], 1.09 fold enrichment (6-mer frequency, TF over GST control); in assay [4] it was 1.24 fold enrichment (6-mer frequency, TF over GST control); in [5], 1.34 fold enrichment (6-mer frequency, TF over GST control); in [6], 1.27 fold enrichment (6-mer frequency, TF over GST control). Besides, the binding signal in assay [7] was 1.36 fold enrichment (6-mer frequency, TF over GST control); in assay [8], 1.33 fold enrichment (6-mer frequency, TF over GST control); in assay [9], 1.05 fold enrichment (6-mer frequency, TF over GST control); in assay [10], 1.26 fold enrichment (6-mer frequency, TF over GST control).
